We go through 71 compounds from paper PMC4552634, “A New Set of Chemical Starting Points with Plasmodium falciparum Transmission-Blocking Potential for Antimalarial Drug Discovery” (PLoS ONE, 2015).

Where two headings read alike, the source gives them in different places. The campaign covered roughly 13,000 compounds. About 3,200 (25%) showed an effect of 50% or more. Some of the results follow.

What is called % Inhibition is the drop in the measured response relative to a control, in per cent.

The assay deals with P. falciparum stage V gametocytes. Set-up: BacTiter-Glo ATP luminescence viability of purified stage V gametocytes in 384-well plates, per cent inhibition versus DMSO. As to conditions: 48 h, 5 µM, inhibitor.

Turning to `N#Cc1ccc2c(c1)CCN(CCC1CCC(NC(=O)Nc3cnc4ccccc4c3)CC1)C2` (centres unmarked) [TCMDC-139440], the “% Inhibition” value was 3.253%.

`CC(C)(CNCc1ccc(Cl)cc1)c1nc(-c2ccc(Cl)c(O)c2)c(-c2ccncc2)[nH]1` [TCMDC-140548]: the “% Inhibition” value was -50.17%.

As for `O=C(CC1CCCC1)N(CC1CCN(Cc2ccc(C(F)(F)F)cc2)CC1)c1ccc(N2CCOCC2)c(F)c1` [TCMDC-135855], the “% Inhibition” value turned out to be 9.841%.

Regarding `NCCNc1ccc([N+](=O)[O-])cc1C(=O)Nc1cccc(C(F)(F)F)c1` [TCMDC-123677], the “% Inhibition” value is given as 3.903%.

As for `CN1CCN(Cc2ccc(-c3ccc4c(Nc5cc(O)c(F)cc5Cl)ccnc4c3)o2)CC1` [TCMDC-138486], the “% Inhibition” value was 4.683%.

Take `Nc1ncc(Cc2ccc3c(ccc4ccccc43)c2)c(N)n1` [TCMDC-137874]: the “% Inhibition” value is reported as 19.52%.

On to `CN(C)c1cccc(-c2cnc3ccc(NCc4cccc(Cl)c4)nn23)c1` [TCMDC-136673], for which the “% Inhibition” value is listed as 81.33%.

As for `O=C(Nc1ccc(-c2ccccc2)cc1)Nc1ccc2c(c1)CCNCC2` [TCMDC-133729], the “% Inhibition” value is 60.87%.

As to `COc1cccc(-c2nc(Nc3ccncc3)c3ncn(C)c3n2)c1` [TCMDC-141275], the “% Inhibition” value was 49.52%.

Turning to `CCCCCN(C(=O)Nc1cc(C(F)(F)F)cc(C(F)(F)F)c1)C(C)c1nc2ccccc2c(=O)n1CC` (centres unmarked) [TCMDC-124043], the “% Inhibition” value is given as -29.97%.

Consider `O=c1c2ccccc2[nH]c2cc(Cl)ccc12` [TCMDC-123989], for which the “% Inhibition” value is on record as -7.86%.

As to `CCC1(CC)C(=O)N=C(N2CCCCC2)N(C)C1=O` [TCMDC-124231], the “% Inhibition” value was 77.81%.

As to `CC(=O)Nc1cc(C(=O)Nc2cccc(-c3csc(-c4nc5ccccc5[nH]4)c3)c2)ccc1C` [TCMDC-132397], the “% Inhibition” value was -24.51%.

Turning to `CN(C)Cc1cccc(-c2cc3c(-c4cnn(C)c4)c(Cl)cnc3[nH]2)c1` [TCMDC-134147], the “% Inhibition” value is reported as -89.46%.

In the case of `CN1CCC(NCc2cccc(-c3ccc(S(=O)(=O)NCc4ccccc4)cc3)c2)CC1` [TCMDC-132213], the “% Inhibition” value was 49.72%.

With `CC(C)n1ncc2c(C(=O)N3CCCCCC3)cc(-c3ccccc3)nc21` [TCMDC-125259], the “% Inhibition” value turned out to be 6.769%.

In the case of `O=C(CSc1ccccn1)Nc1c(F)cccc1F` [TCMDC-123935], the “% Inhibition” value is given as 16.99%.

Take `COc1cc2c(cc1S(=O)(=O)c1ccc(NC(=O)Nc3ccc(F)cc3)cc1)CCN(C)CC2` [TCMDC-141793]: the “% Inhibition” value was 32.2%.

Turning to `O=C(Nc1ccc(Cl)cc1)c1cccc2[nH]c(C(F)(F)F)nc12` [TCMDC-141578], the “% Inhibition” value amounted to 11.96%.

On to `CC(C)(C)c1cc(/C=C/C(=O)NC2CCC(CN3CCC(c4c[nH]c5ccccc45)CC3)CC2)cc(C(C)(C)C)c1O` (centres unmarked) [TCMDC-139757], for which the “% Inhibition” value (% Inhibition) came out at 96.1%.

Regarding `COc1ccc(F)cc1-c1cccc(CNC2CCN(CC3Cn4c(=O)ccc5ccc(F)c3c54)CC2)c1` (stereo not drawn) [TCMDC-134406], the “% Inhibition” value was -45.9%.

In the case of `CCOc1ccc2nc(C)cc(NN=Cc3cccc([N+](=O)[O-])c3)c2c1` [TCMDC-142049], the “% Inhibition” value was 64.63%.

As to `Cc1cc(NCC(C)C)c2[nH]nc(-c3ccccc3)c2n1` [TCMDC-131557], the “% Inhibition” value was -38.79%.

As to `Cc1ccc(-c2cccc3c(NC(=O)Nc4ccc5nccc(N6CCN(C)CC6)c5c4)cccc23)cn1` [TCMDC-139367], the “% Inhibition” value is on record as -6.741%.

For the compound `CCOc1ccc(/C=C/C(=O)Nc2cccc3c2CCN(C)C3)cc1` [TCMDC-139243], the “% Inhibition” value was 3.869%.

As to `NC(N)=Nc1ccc(NC(=O)Nc2ccc(N=C(N)N)cc2)cc1` [TCMDC-137208], the “% Inhibition” value is given as -16.48%.

Turning to `Cc1cccc2[nH]c(-c3cccc(-c4cccc(NC(=O)C(C)CN(C)C)c4)c3)nc12` (centres unmarked) [TCMDC-137110], the “% Inhibition” value is given as -50.7%.

On to `COc1ccc2ncc(F)c(CCN3CCC(NCc4cc(OC)c5c(c4)OCCO5)CC3)c2n1` [TCMDC-135509], for which the “% Inhibition” value is given as 17.67%.

As for `OC1(c2ccc(Cl)c(C(F)(F)F)c2)CCN(CCOC2c3ccccc3CSc3ccc(Cl)cc32)CC1` (centres unmarked) [TCMDC-124001], the “% Inhibition” value is recorded as 11.98%.

Regarding `COc1ccc2c(c1)CCCC2NCCCCNC(=O)c1ccc(NC(=O)c2ccc(Cl)cc2)cc1` (centres unmarked) [TCMDC-138690], the “% Inhibition” value is given as 6.749%.

As to `CSCCC(C(=O)O)N1C(=O)c2ccccc2C1=O` (centres unmarked) [TCMDC-125514], the “% Inhibition” value was -25.71%.

As to `Cc1nc2ccc3ccc(CNc4ccc5c(c4)CN([C@H](CCC(=O)O)C(=O)O)C5=O)cc3c2c(=O)[nH]1` [TCMDC-138033], the “% Inhibition” value amounted to 21.85%.

Turning to `CCN(CC)CCN(CCN(CC)CC)c1ccc2c(c1)Sc1c(Cl)ccc(Cl)c1S2` [TCMDC-137934], the “% Inhibition” value came out at 63.92%.

Consider `Cn1cncc1-c1cc2c(Nc3ccc(OCc4ccccc4)cc3)ncnc2cn1` [TCMDC-137188], for which the “% Inhibition” value was -27.44%.

As to `NCC1CCCN1Cc1cccc(-c2ccc(-c3nc4ccccc4[nH]3)s2)c1.O=C(O)C(F)(F)F` (centres unmarked) [TCMDC-132987], the “% Inhibition” value turned out to be 77.53%.

On to `O=C(Cn1cnc2c(nnn2Cc2ccccc2F)c1=O)Nc1ccc2c(c1)OCCO2` [TCMDC-124462], for which the “% Inhibition” value is listed as -30.94%.

Regarding `CNCCCNCc1ccc(-c2ccc(F)c(Cl)c2)o1` [TCMDC-125237], the “% Inhibition” value is listed as 65.13%.

Regarding `O=S(=O)(NCCN1CCCC1)c1cccc(-c2ccc(CNCc3ccsc3)cc2)c1` [TCMDC-132290], the “% Inhibition” value stood at 92.71%.

For `COc1ccc(S(=O)(=O)N(CCCN2CCN(C)CC2)Cc2csc(-c3ccc(CNCc4ccccc4)cc3)n2)cc1` [TCMDC-141599], the “% Inhibition” value is 65.47%.

With `CS(=O)(=O)c1ccc(CNCc2ccc(-c3ccc(-c4nc5cc(C(F)(F)F)ccc5[nH]4)s3)cc2)cc1.O=C(O)C(F)(F)F` [TCMDC-132906], the “% Inhibition” value is -5.935%.

As for `CC[C@H]1CN2CC[C@@H]1C[C@H]2[C@H](O)c1cc(N2CCC(C)CC2)nc2ccc(OC)cc12` [TCMDC-141419], the “% Inhibition” value was 96.92%.

In the case of `Cc1cc(N[C@@H](CC(C)C)C(=O)NCc2cccc(F)c2)nc(Nc2ccccc2)n1` [TCMDC-134737], the “% Inhibition” value was -10.43%.

For the compound `c1ccc(Oc2ccc(Nc3ccnc4cc(-c5ccc(CN6CCOCC6)o5)ccc34)cc2)nc1` [TCMDC-138424], the “% Inhibition” value was determined as 11.61%.

Take `c1ccc(CN2CCC(NCc3ccccc3-c3ccc(CNCc4ccc5c(c4)OCO5)cc3)CC2)cc1` [TCMDC-140475]: the “% Inhibition” value is 90.32%.

Take `O=C(Nc1ccc(Cl)cc1C(=O)Nc1ccncc1)c1ccc(Cl)cc1Cl` [TCMDC-125853]: the “% Inhibition” value turned out to be 59.79%.

Take `CCOC(=O)C(C(=O)OCC)c1nc(C)ns1` [TCMDC-131370]: the “% Inhibition” value worked out at 6.156%.

For `CCOc1ccc(C(=O)Nc2cc3c(c(C(F)(F)F)c2)CCNC3)cc1Cl` [TCMDC-139751], the “% Inhibition” value is 25.29%.

For `COc1cc(Nc2ccc3cc(S(=O)(=O)N4CCCCC4C)ccc3n2)cc(OC)c1OC` (centres unmarked) [TCMDC-125163], the “% Inhibition” value was found to be -47.67%.

With `CC(C)(C)c1cc(/C=C/C(=O)NC2CCC(CN3CCC(c4c[nH]c5ccccc45)CC3)CC2)cc(C(C)(C)C)c1O` (centres unmarked) [TCMDC-139767], the “% Inhibition” value (% Inhibition) was 105.4%.

As for `COc1ccc(NC(=O)C2c3ccccc3C(=O)N(C3CCCC3)C2c2cccs2)cc1OC` (stereo not drawn) [TCMDC-124695], the “% Inhibition” value is 88.1%.

`Cc1onc(-c2ccccc2)c1-c1nc(NC2CCCC(C)C2)no1` (stereo not drawn) [TCMDC-134202]: the “% Inhibition” value was -14.49%.

Consider `CCN(CCO)CCCC(C)Nc1ccnc2cc(Cl)ccc12` (centres unmarked) [TCMDC-123987], for which the “% Inhibition” value is 30.66%.

As to `COc1cccc(C(=O)NC(c2ccccc2OC)c2cc(Cl)c3cccnc3c2O)c1` (centres unmarked) [TCMDC-125612], the “% Inhibition” value was determined as 79.98%.

Regarding `FC(F)(F)c1cnc(Sc2nnc(-c3ccco3)o2)c(Cl)c1` [TCMDC-125006], the “% Inhibition” value turned out to be -49.8%.

Take `CN1CCN(c2ccnc3ccc(NC(=O)Nc4cccc5ccccc45)cc23)CC1` [TCMDC-139346]: the “% Inhibition” value worked out at 6.615%.

Take `COc1cc2nc(N3CCN(C(=O)c4ccco4)CC3)nc(NCc3ccccc3)c2cc1OC` [TCMDC-132028]: the “% Inhibition” value is 52.38%.

Take `COc1cc(COc2c(C)nc(N)nc2N)cc(OC)c1OC` [TCMDC-131346]: the “% Inhibition” value is on record as 7.837%.

Consider `O=C(/C=C/c1ccc([N+](=O)[O-])cc1)N1CCC(NS(=O)(=O)c2ccc(F)cc2)CC1` [TCMDC-139441], for which the “% Inhibition” value is recorded as 26.45%.

For `Cc1cc(C)cc(NC(=S)NCCCCN2CCN(c3cccc(Cl)c3)CC2)c1` [TCMDC-124057], the “% Inhibition” value was found to be 38.25%.

Take `CCCCOc1cc(CNCCCCCCNCc2cc(OCCCC)cc3ccccc23)c2ccccc2c1` [TCMDC-137824]: the “% Inhibition” value is reported as 36.59%.

As to `c1ccn2c(Sc3ncnc4sccc34)ncc2c1` [TCMDC-124602], the “% Inhibition” value is listed as 29.96%.

As for `CCNc1cc(C(=O)N[C@@H](Cc2ccccc2)[C@H](O)CNCCc2cccc(C(F)(F)F)c2)cc(N2CCCC2=O)c1` [TCMDC-134552], the “% Inhibition” value is on record as -6.04%.

In the case of `Cc1cc(Nc2ccc(OCc3ccccc3Cl)cc2)c2cc(Cl)ccc2n1` [TCMDC-123799], the “% Inhibition” value is reported as -30.43%.

As to `CCCNC(=O)C1Cc2c([nH]c3ccc(Br)cc23)C2(CCN(CCc3ccccc3)CC2)N1` (centres unmarked) [TCMDC-141184], the “% Inhibition” value was determined as 7.991%.

With `CC[C@H]1CN(C/C=C/c2ccc(OC)cc2)CC[C@H]1CCCc1ccnc2ccc(O)cc12` [TCMDC-140258], the “% Inhibition” value is on record as -1.76%.

Regarding `Cc1cccc2[nH]c(-c3cccc(-c4ccc(NC(=O)NCc5cccc(F)c5)cc4)c3)nc12` [TCMDC-133289], the “% Inhibition” value is reported as 46.25%.

Consider `NC1CCN(Cc2ccc(-c3ccc(-c4nc5ccccc5[nH]4)s3)cc2)C1` (centres unmarked) [TCMDC-133847], for which the “% Inhibition” value is listed as 76.03%.

Regarding `Cc1ccc(N2C(N)=NC(N)=NC2(C)C)cc1` [TCMDC-131578], the “% Inhibition” value was 18.97%.

Turning to `CCOC(=O)c1cc(=O)c2ccc(OCC#N)cc2o1` [TCMDC-131302], the “% Inhibition” value is 40.87%.

Consider `O=C(NCCNc1noc(-c2sccc2Br)n1)c1ccc(Cl)cc1` [TCMDC-134182], for which the “% Inhibition” value is listed as 2.834%.

As to `CN(C)CCN(C)Cc1ccc(-c2ccc(NC(=O)c3cccc(C#N)c3)cc2)cc1` [TCMDC-132597], the “% Inhibition” value is -16.52%.
